Screening results from PubChem.
Most compounds without a hit are left out; they make up all but 6.1% or so of the library.
D1 PAM: potentiators of human D1 dopamine receptor | P21728 | HEK293 TREx D1 cells, calcium flux, dopamine EC20 potentiation | potentiation, % at 10 µM | actives 0.036% (n = 360,000); in the data active = potentiation above about 30%; also: 0% is about no effect
D1 ag: agonists of human D1 dopamine receptor; activation, % at 2 µM; HEK293 T-REx D1 cells, calcium flux, agonist mode; actives 1% (n = 360,000); in the data active = activation above about 30%; also: 0% is about no effect
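Agonism was scored from calcium flux recorded over 180 s (1 read/s) after pintool compound addition, following a 10-cycle baseline. Cells were inducible force-coupled HEK293 TREx D1, plated overnight at 30 C and loaded with no-wash calcium dye.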
D3 ag: agonists of human D3 dopamine receptor. actives 0.58% (n = 410,000). max activation, %. D3R DiscoveRx beta-arrestin cells, luminescence, 90 min; in the data active = max activation above about 30%; also: 0% is about no effect
Target sequence (P35462 whole entry, looked up): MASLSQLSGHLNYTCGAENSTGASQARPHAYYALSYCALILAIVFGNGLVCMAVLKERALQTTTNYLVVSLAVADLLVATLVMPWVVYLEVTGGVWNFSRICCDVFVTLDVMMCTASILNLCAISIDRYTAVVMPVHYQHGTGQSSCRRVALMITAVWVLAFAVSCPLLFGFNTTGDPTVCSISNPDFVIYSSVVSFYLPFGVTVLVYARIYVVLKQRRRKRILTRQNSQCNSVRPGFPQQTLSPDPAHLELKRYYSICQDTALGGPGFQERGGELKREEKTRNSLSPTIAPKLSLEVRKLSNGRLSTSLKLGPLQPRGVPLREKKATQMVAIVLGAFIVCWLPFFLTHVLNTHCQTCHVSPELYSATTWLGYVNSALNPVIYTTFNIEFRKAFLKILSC
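Agonist mode: compounds and dopamine controls were applied to plated cells for 90 min at 37 degrees C after an overnight attachment at 1500 cells/well. Luminescent read-out followed 30 - 60 minutes at room temperature with DiscoveRx detection reagent.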
D3 antag: antagonists of human D3 dopamine receptor; max response, negative = inhibition, %; D3R cells, DiscoveRx beta-arrestin luminescence, antagonist mode; stronger effect = lower value; P35462; actives 2.5% (n = 360,000); in the data active = max response below about -50%; inconclusive = no clear call, values can overlap the other calls; also: % is scaled to controls: 0 for no effect and ±100 for the full control effect
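Cells expressing the human receptor were seeded at 1500 cells/well, incubated overnight at 37 degrees C in 5% CO2, then exposed to library compounds with dopamine controls for 90 minutes at 37 degrees C before luminescent detection.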
D1 antag: antagonists of human D1 dopamine receptor; AID 504652; P21728; actives 3.2% (n = 360,000); activity change, negative = inhibition, % at 10 µM; HEK293 TREx D1 cells, calcium flux, dopamine EC80; stronger effect = lower value; in the data active = activity change below about -30%; also: % is scaled to controls: 0 for no effect and ±100 for the full control effect
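Tetracycline-induced HEK293 T-REx cells with force-coupled D1 receptor were loaded with a no-wash calcium dye. Compound was added after a 10 s baseline and read kinetically for 180 s; EC80 dopamine was then added and calcium flux followed another 180 s.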
* = called active by the depositor; ? = inconclusive; . = no result shown.

SMILES | D1 PAM | D1 ag | D3 ag | D3 antag | D1 antag
COc1cc(C2CC(=O)Oc3c(C(CCN4CCCC(C)C4)c4ccc(N(C)C)cc4)c(OC)cc(OC)c32)cc(OC)c1OC (configuration not stated) | 0 | 1 | -75 | -71* | 15
Cc1ccc(C(=O)Nc2ccc(N3CCN(S(C)(=O)=O)CC3)cc2)cc1C | 6 | 3 | -20 | -16 | 14
COC(=O)CN1C(=S)N(c2ccc(Cl)cc2)C(=O)C1CC(=O)Nc1ccccc1 (configuration not stated) | -4 | 3 | 5 | -4 | -32*
O=C(CN1C(=O)NC2(CCCCC2)C1=O)Nc1ccc(F)cc1 | -3 | 2 | 0 | -3 | 11
Cn1c2ccccc2c(=O)c2cc(C#Cc3ccc(N)cc3)ccc21 | 2 | 3 | 59* | 65 | 0
COc1cccc(-c2cc3onc(-c4ccccc4)c3c(=O)n2C)c1 | 1 | 3 | 6 | 27 | -17
Cn1c(SCc2ccc(F)cc2)nc2ccc(C(=O)NCc3ccc(Cl)cc3)cc21 | -5 | 11 | -17 | . | -6
CCOc1cccc2sc(N(Cc3cccnc3)C(=O)C3CCCCC3)nc12 | 4 | 3 | -5 | . | .
COc1ccc(OC)c(NC2=NC3(CCCC3)N=C(N)N2)c1 | -23 | 6 | -5 | -58* | -57*
Cn1c(=O)n(CC(=O)NCC2CCCO2)c(=O)c2c3c(sc21)COC(C)(C)C3 (configuration not stated) | -1 | 1 | 0 | -1 | -30*
Cc1cc(C)n(-c2ccc(C(=O)OCC(=O)NC(c3ccccc3)c3ccccc3)cc2)n1 | -6 | 31* | 1 | 6 | -12
Cc1ccn2c(Nc3ccc(C(C)C)cc3)c(-c3cccnc3)nc2c1 | -1 | 1 | 8 | . | 5
COc1ccc(Nc2cc(O)c3ncccc3c2)cc1 | -8 | 0 | . | . | -3
CCOc1ccccc1NS(=O)(=O)c1ccc2c(c1)CC(C)N2C(=O)C1CC1 (configuration not stated) | 1 | 12 | 9 | . | -25
CCCCCCCC[n+]1cccc(C(=O)N(CC)CC)c1 | 2 | 1 | 0 | -11 | 10
CN(Cc1ccccc1)c1oc(COc2ccccc2F)nc1C#N | . | 29 | -7 | 2 | -33*
Cc1ccc(C)c2sc(NC(=O)c3ccc(N4CCCCC4)c([N+](=O)[O-])c3)nc12 | 8 | 3 | 5 | -59* | 20
CC(C)OCCCNC(=O)c1cn(C)c2ccc(S(=O)(=O)N3CCCCCC3)cc2c1=O | 0 | 4 | 12 | . | -34*
O=C(N/N=C/c1ccc2c(c1)OCO2)c1ccc2c(c1)OCO2 | 10 | 3 | -3 | 1 | 17
CCOC(=O)C(NC(=O)Nc1ccc(F)cc1F)(Oc1ccc(F)cc1)C(F)(F)F (configuration not stated) | 0 | 2 | 22 | -4 | -85*
C=CCOc1ccc(Br)cc1CNC(C)(C)CO | -5 | 3 | 0 | 0 | -42*
COc1ccc(C(=O)NCCc2nc3cc([N+](=O)[O-])ccc3n2C)cc1 | -1 | 0 | -21 | -113* | -9
CCCCN1C2CCCC1CC(NC(=O)c1cccc(OC)c1)C2 (configuration not stated) | -8 | 0 | -15 | -17 | -5
O=C1c2ccccc2-c2onc3ccc(NCc4ccco4)c1c23 | -8 | 122* | -4 | -4 | -2
C[C@H](CO)N1C[C@H](C)[C@@H](CN(C)S(=O)(=O)c2ccccc2)Oc2ccc(NS(=O)(=O)c3cn(C)cn3)cc2C1=O | . | . | -10 | -10 | .
SMILES | D1 PAM | D1 ag | D3 ag | D3 antag | D1 antag
CC(c1ccc(F)cc1)n1cc(C(=O)NCc2ccccn2)nn1 (configuration not stated) | -4 | 22 | 3 | 9 | 14
Cc1ccc(C(=O)NCCN2CCCC2)cc1 | -4 | 0 | -27 | ? | -14
O=C(/C=C/c1ccccc1)N1CCN(Cc2cc(=O)n3nc(-c4ccccc4)sc3n2)CC1 | -1 | 0 | 5 | . | -3
Cc1ccccc1N=Nc1c(C)[nH]n(-c2ccccc2)c1=O | -6 | 1 | 1 | 1 | 0
Cc1ccc(OCCCCn2cnc3ccccc32)c(C)c1 | -5 | 14 | 2 | -57* | -23
COc1ccc(NC(=O)c2[nH]nc3c2CSc2ccccc2-3)c(OC)c1 | -4 | -1 | 2 | . | -3
c1cncc(Nc2c3ccccc3nc3ccccc23)c1 | -15 | 3 | 3 | -8 | -31*
Fc1ccc(-c2csc3ncnc(N4CCN(c5ccccc5)CC4)c23)cc1 | 5 | -2 | 2 | 23 | 26
CCCNS(=O)(=O)c1ccc(CCC(=O)Nc2cc(Cl)ccc2Oc2ccccc2)cc1 | -9 | 1 | 30* | 31 | -20
Fc1ccc(N2CCN(c3ncnc4nc[nH]c34)CC2)cc1 | -9 | 2 | 16 | 39 | -54*
O=C(CCN1C(=O)c2cccc3cccc(c23)C1=O)N1CCN(Cc2ccc3c(c2)OCO3)CC1 | 5 | 0 | -3 | 10 | -30*
Cc1ccc(NC(=O)c2ccc(S(=O)(=O)N3CCC(C)CC3)cc2)cc1 | -5 | 0 | -1 | 5 | -39*
CSCCC(C(=O)Nc1c(C)cccc1C)n1c(-c2cc(C)cs2)nc2ccccc21 (configuration not stated) | . | . | -21 | -66* | .
CCc1ccc2oc(C(=O)N(Cc3cccc(Cl)c3)Cc3ccco3)c(C)c2c1 | -2 | 15 | -1 | . | -1
COc1ccccc1OCCn1c(C(C)Oc2ccccc2)nc2ccccc21 (configuration not stated) | -2 | 18 | -3 | . | -26
Cc1ccccc1C(=O)N1CCCC(N2CCN(Cc3ccc4c(c3)OCO4)CC2)C1 (configuration not stated) | -9 | 2 | -13 | -29 | -52*
CCc1ccccc1NC(=O)Nc1cc(C(=O)NCc2ccc(OC)cc2)ccc1N1CCCC1 | 0 | 3 | 7 | . | -9
CCc1nnc2c(N3CCN(c4cccc(C(F)(F)F)c4)CC3)nc3ccccc3n12 | -1 | 1 | -14 | . | -3
CNC(=O)C1CC(=O)N/C(=N/N=C(\C)c2cccs2)S1 (configuration not stated) | 0 | 0 | -3 | -29 | -32*
CCOc1ccc(NC(=O)C2CCCN(c3nn4cc(-c5ccc(OC)cc5)nc4s3)C2)cc1 (configuration not stated) | -5 | -1 | -3 | . | 0
